From PubChem BioAssay
TEAD-YAP inh: TEAD-YAP interaction inhibition, primary screen, TEAD-YAP interaction inhibitor project, luminescence, HEK-TIYL cells. TEAD-Gal4/YAP UAS-luciferase luminescence. inhibition, % at 9.12 µM. actives 1.4% (n = 640,000); in the data active means inhibition above about 32%;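 further: 0% = median of test compound wells and 100% = reference inhibitor wells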
MITF primary: MITF inhibitors, primary screen, biochemical, AlphaScreen, human; Microphthalmia-associated transcription factor (Homo sapiens), O75030; AlphaScreen MITF homodimerization, bead proximity signal; inhibition, % at 2.6 µM; actives 0.91% (n = 650,000); in the data active means inhibition above about 50%;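 further: 0% = vehicle wells with protein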
FBW7 activator: FBW7 E3 ligase activators, primary screen, biochemical, AlphaScreen, human; F-box/WD repeat-containing protein 7 (Homo sapiens), Q969H0; AlphaScreen FBW7–phospho-cyclin E peptide binding, activator screen; normalized activity (activation), % at 26.1 µM; actives 0.13% (n = 650,000); AID 1259310, 2017; in the data active means normalized activity above about 1.9%;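 further: purified mutant Fbw7 with reduced substrate affinity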
Target sequence (Q969H0 whole entry, looked up): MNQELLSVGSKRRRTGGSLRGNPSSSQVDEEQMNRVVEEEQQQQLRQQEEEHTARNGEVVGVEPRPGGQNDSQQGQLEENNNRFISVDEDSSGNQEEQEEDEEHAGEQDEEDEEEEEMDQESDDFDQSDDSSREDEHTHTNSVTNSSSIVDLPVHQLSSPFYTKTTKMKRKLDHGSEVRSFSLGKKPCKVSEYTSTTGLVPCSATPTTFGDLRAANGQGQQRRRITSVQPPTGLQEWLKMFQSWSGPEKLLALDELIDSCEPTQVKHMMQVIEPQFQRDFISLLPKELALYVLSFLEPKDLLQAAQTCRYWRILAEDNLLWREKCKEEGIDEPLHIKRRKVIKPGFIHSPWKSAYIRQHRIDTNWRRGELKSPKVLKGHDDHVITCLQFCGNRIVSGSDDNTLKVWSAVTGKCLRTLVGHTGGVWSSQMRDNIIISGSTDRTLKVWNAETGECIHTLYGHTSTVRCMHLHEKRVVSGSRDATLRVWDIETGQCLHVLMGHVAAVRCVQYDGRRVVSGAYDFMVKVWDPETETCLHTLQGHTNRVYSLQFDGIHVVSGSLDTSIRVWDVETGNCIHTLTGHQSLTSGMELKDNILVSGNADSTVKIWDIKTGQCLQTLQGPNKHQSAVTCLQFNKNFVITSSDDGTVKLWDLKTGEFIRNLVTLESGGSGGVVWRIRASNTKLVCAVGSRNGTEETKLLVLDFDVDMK
GPR151 activ: activators of human GPR151, primary screen, cell-based, PathHunter beta-arrestin, luminescence | G-protein coupled receptor 151 (Homo sapiens), Q8TDV0 | PathHunter beta-arrestin GPR151 cells | activation, % at 11.2 µM | actives 1% (n = 650,000); in the data active means activation above about 4.9%;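 further: 0% = median of compound wells and 100% = cells with positive control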
Numbers without * were called inactive. This is a sample that favours compounds with a hit; in the whole collection about 3.4% have one here.

SMILES	TEAD-YAP inh	MITF primary	FBW7 activator	GPR151 activ
O=C(CN1C(=O)C2C3C=CC(C3)C2C1=O)NCc1ccccc1 (stereo not given)	1.7	9.3	0.3	-0.5
COC(=O)c1ccc2nc(Nc3nc4ccc(OC)cc4s3)sc2c1	49.2*	-3.1	0.1	0.9
O=C(Nc1ccc(Br)cc1)c1ccc(F)c(S(=O)(=O)NCc2cccs2)c1	60.4*	7.4	0.3	0.1
COc1ccc(/C=C(\C#N)c2ccccc2)c(OC)c1	32.5*	-19.6	-0.1	-1.3
COc1ccccc1C(=O)Nc1ccc2nc(SCC(C)=O)sc2c1	-43.0	5.6	0.0	0.9
CCCC(=O)NC(c1ccccc1)c1cc([N+](=O)[O-])c2cccnc2c1O (stereo not given)	2.1	75.7*	-0.7	0.8
CC1CCc2cc(F)cc3c(O)c(C(=O)Nc4ccccn4)c(=O)n1c23 (stereo not given)	10.2	7.7	2.0*	0.2
CCN(CC)c1ccc(/C=C2/C(=O)NC(=S)N(Cc3ccco3)C2=O)cc1	2.6	75.0*	-0.3	0.1
CCOC(=O)c1cn2nc(N3CCCCC3)ccc2n1	42.9*	-0.5	-0.1	-6.2
CC(=O)NC(c1ccc(N(C)C)cc1)c1ccc2cccnc2c1O (stereo not given)	81.8*	58.6*	-2.0	-0.6
c1cc(-c2ccnc(Nc3ccc(-n4cnc(-c5ccncc5)n4)cc3)n2)cc(N2CCOCC2)c1	19.6	-12.7	-0.2	-0.7
CCCCC(=O)NC(c1ccc(OC)c(OC)c1)c1cc([N+](=O)[O-])c2cccnc2c1O (stereo not given)	-7.7	51.0*	-0.2	2.1
COc1cc(C2C(C#N)=C(N)Oc3n[nH]c(COc4ccccc4)c32)ccc1-c1ccccc1 (stereo not given)	6.1	11.2	0.0	-1.2
Cc1ccc2[nH]c3nc4ccccc4nc3c2c1	-12.8	-12.1	0.0	-5.2
C=CCn1c(SCc2c(C)noc2C)nc2scc(C3CC3)c2c1=O	50.2*	-1.0	0.0	0.7
NC(=O)c1ccc(-c2cc(NC3CCN(Cc4ccccc4)CC3)ncn2)cc1	1.8	11.2	-0.1	2.2
Nc1cccc(-c2nc(NCCc3ccc(O)cc3)c3ncn(-c4ccsc4)c3n2)c1	55.8*	-5.6	0.1	0.1
Cc1cc(C)c(C#N)c(SC2CC(=O)N(c3ccccc3)C2=O)n1 (stereo not given)	38.0*	2.6	0.6	0.3
CC1=C(C(=O)OCCOc2ccccc2)C(c2ccc(F)cc2)C2=C(CC(C)(C)CC2=O)N1 (stereo not given)	4.6	0.0	0.0	1.7
O=C(Nc1ccccc1Br)c1nn2c(C(F)(F)F)cc(-c3ccccc3)nc2c1Cl	-7.5	-2.5	-0.2	-0.1
O=C(N/N=C/c1cc(Br)cc(Br)c1O)c1cccnc1	33.2*	34.0	-0.3	-2.1
CCC(C)N(C(=O)c1cccc([N+](=O)[O-])c1)C(C)CC (stereo not given)	-2.0	-75.6	2.0*	0.9
COC(=O)c1ccc(C(=O)Nc2nc3c(s2)CCCC3)cc1	-76.9	-9.9	0.0	-4.1
COc1ccc2[nH]c(=O)c(CN(Cc3ccco3)C(=O)Nc3ccccc3OC)cc2c1	-3.8	8.2	-0.1	-1.0
Cc1cc(C)cc(-n2c(C)nc3cc(C(=O)NCCN4CCOCC4)ccc32)c1	-0.9	-5.2	-0.2	0.2
SMILES	TEAD-YAP inh	MITF primary	FBW7 activator	GPR151 activ
CC1=CC(C)(C)N(S(=O)(=O)c2ccc(C)cc2)c2cc(C)c(C)cc21	65.1*	-0.7	0.0	-0.2
Cc1cnc(-c2ccc(C(N)=O)cc2)nc1NC1CC1	4.1	2.5	0.2	-0.2
Cc1cccc(C(C)(C)C)c1OCCOCCN1CCOCC1	-2.8	29.9	-0.1	3.0
Cc1nc2nc[nH]n2c(=O)c1NS(=O)(=O)c1ccc(F)cc1	1.6	42.8	0.0	-0.3
CCC1=Nc2cc(C(=O)NCC(OC)OC)ccc2Sc2ccc(C)cc21	60.4*	-4.3	-0.1	0.0
Cc1ccc(/C=N\n2c(C3CCCCC3)n[nH]c2=S)o1	1.1	5.2	0.0	-0.6
CNC(=O)c1ccccc1Nc1cc(Nc2ccc(N3CCOCC3)cn2)ncc1C(F)(F)F	85.6*	3.5	0.1	-2.0
NNC(=O)c1[nH]c2ccccc2c1Cl	46.7*	2.2	0.0	-1.3
Cc1cccc(NC(=O)CCc2csc(NC(=O)c3ccc(F)cc3)n2)c1C	40.0*	2.9	0.1	1.6
CCc1ccc(OCC(=O)N/N=C\c2ccc(OC)c(OC)c2)cc1	-7.0	5.8	0.0	1.9
CCOc1cc(N2CCOCC2)c(OCC)cc1NC(=O)CN(CC)C1CCCCC1	12.8	-1.5	0.0	0.3
Cc1cnc(Nc2ccncc2)nc1Nc1ccc(N2CCOCC2)cc1	39.6*	-3.6	-0.3	-1.1
Cc1ccccc1Oc1nc2c(C)cccn2c(=O)c1/C=C(\C#N)C(=O)NCC1CCCO1 (stereo not given)	33.5*	1.9	0.0	-1.4
C=CCOC(=O)C1=C(C)NC(SCC(=O)NCc2ccccc2)=C(C#N)C1c1ccc(Cl)cc1 (stereo not given)	-3.8	6.6	0.1	0.7
COc1ccc(-n2nc(C(=O)NCC(=O)Nc3cc(OC)c(OC)c(OC)c3)c3ccccc3c2=O)cc1Cl	49.9*	-0.7	-0.1	2.4
CC(C)c1ccccc1NC(=O)c1cc2ccccc2o1	-14.2	4.8	0.1	-1.0
Cc1cccc(N(C)c2ccnc3c(-c4cccc(C(N)=O)c4)cnn23)c1	33.9*	-10.2	0.1	1.8
COc1ccc(C(=O)/C(=C\c2ccco2)N2C=CC=CC2=C(C#N)C#N)cc1	43.2*	5.0	0.2	-3.6
CCOC(=O)Cc1ccc(N(Cc2ccc(Cl)cc2)S(=O)(=O)c2ccc3[nH]c(=O)oc3c2)cc1	2.2	10.5	0.2	1.3
COc1cc(OC)cc(C(=O)N2CCN(Cc3ccc(C)cc3)CC2)c1	0.5	46.9	-0.2	0.2
CCOc1ccc(-n2cc(-c3ccccc3)c3c(Nc4ccccc4)ncnc32)cc1	4.2	7.0	0.5	-0.1
CCOc1ccc(N(CCC#N)C(=O)CCl)cc1	46.4*	-8.3	-0.1	1.5
CC(=O)c1ccc(NC(=O)COc2cc(C)ccc2C(C)C)cc1	-20.4	-6.4	-0.1	-1.4
CCCCS(=O)(=O)N1CCN(c2cc(-n3ccnc3C)ncn2)CC1	-3.0	0.2	-0.1	1.2
COc1ccc(-c2cc3nccc(C4CCCNC4)n3n2)cc1OC (stereo not given)	2.4	2.1	-0.1	1.1
Cc1ccc2nc(-c3ccccc3Cl)cn2c1	93.2*	-6.1	-0.2	-6.9
OCC1CCCN1c1nc(NCCc2ccc(O)cc2)c2ncn(C3CCCCC3)c2n1 (stereo not given)	0.2	8.1	-0.2	0.8
Cc1cccc(N2C(=O)C(Cl)=C(Nc3ccc(F)cc3)C2=O)c1	-7.3	2.5	0.1	-0.1
COC(=O)CN(c1cc(C)ccc1OC)S(C)(=O)=O	3.2	8.2	0.5	-1.0
